The record followed here is PubChem BioAssay (NCATS).

Structures are written as SMILES. “And” between values parts separate entries of the source, which are not always exact repeats. Equal entries are not always repeated. Inconclusive results are not listed. The source made the active and inactive calls. Unless noted, calls come from the whole dose curve; as a rule, active = well fitted curve in the direction sought with a large enough effect; inconclusive = small, poorly fitted or top-dose-only effect, or another doubt; inactive = no such curve, though single readings can be large; an effect the other way counts as inactive or inconclusive.

Test [1] is described as follows: Cell Viability - LYMP1-002 - Assay at 24 hr (AID 993). Note: % is set by controls: 0 for no effect and ±100 for the full control effect. The following applies: LYMP1-002 lymphoblastoid cells viability; series mostly up to 92.2 µM. Put shortly: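 Viability was judged from intracellular ATP using a luciferase read-out, following a 24-hour compound incubation at 37 C of lymphoblastoid cells seeded at 2500 per well. Concentration-response data were fitted to the Hill equation for AC50.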

A short description of test [2]: Cell Viability - LYMP1-002 - Assay at 40 hr (AID 994).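 Note: 0% = DMSO only and full inhibition = 92 µM tetraoctylammonium bromide; nearly all actives have a fitted effect of over 60% in size.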 As to conditions: LYMP1-002 lymphoblastoid cell viability; series mostly up to 92.2 µM. Put shortly: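 Concentration-dependent ATP loss after 40 hr treatment at 37 C defined toxicity; AC50 values were obtained by fitting the standard Hill equation.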
A short description of test [3]: qHTS Assay for Lipid Storage Modulators (AID 1519; calls by dose curve). The following applies: Drosophila S3 cells, BODIPY lipid droplet/cell ratio, laser cytometry, cells loaded with oleic acid. In a few lines: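 Cells seeded at 5,000 per well were treated with compounds over a concentration series and loaded with oleic acid (400 uM, as added). Lipid droplet fluorescence (488 nm excitation, 500-530 nm channel) was read by laser-scanning cytometry and normalized to 20 uM Triacsin C.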

In test [4] the target is Alpha-galactosidase A (Homo sapiens) (UniProt P06280). Put plainly: Counterscreen for Glucocerebrosidase Inhibitors: qHTS Assay for Human alpha-Galactosidase at pH 4.5 (AID 992). Note: 0% is about no effect. The following applies: purified enzyme, fluorogenic substrate; series mostly up to 76.9 µM. In a few lines: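 Fluorogenic 1536-well qHTS at pH 4.5 (citrate, Tween-20): 2 nM enzyme, 80 uM 4-MU-alpha-galactoside, 20 min room temperature, NaOH/glycine stop. Titration 0.7 nM to 77 uM, data normalized to no-enzyme and full-activity controls, Hill-fitted AC50.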
Alpha-galactosidase A (Homo sapiens), sequence (P06280 whole entry, looked up): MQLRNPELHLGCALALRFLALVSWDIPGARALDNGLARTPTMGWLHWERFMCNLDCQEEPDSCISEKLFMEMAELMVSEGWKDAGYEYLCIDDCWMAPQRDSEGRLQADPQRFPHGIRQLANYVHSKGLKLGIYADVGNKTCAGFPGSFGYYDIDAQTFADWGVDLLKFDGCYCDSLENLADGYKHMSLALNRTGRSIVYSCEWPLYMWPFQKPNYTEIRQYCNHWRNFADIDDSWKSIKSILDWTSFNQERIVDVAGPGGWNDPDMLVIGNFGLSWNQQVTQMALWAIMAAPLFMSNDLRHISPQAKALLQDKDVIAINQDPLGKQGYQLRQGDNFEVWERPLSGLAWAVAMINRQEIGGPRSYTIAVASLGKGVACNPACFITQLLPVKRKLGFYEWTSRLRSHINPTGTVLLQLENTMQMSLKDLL

Test [5] addresses alpha-glucosidase (Oryza sativa, rice) (UniProt Q653V4). The experiment in a line: Counterscreen for Glucocerebrosidase Inhibitors: qHTS Assay for Rice alpha-Glucosidase at pH 5.0 (AID 997).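 Note: 0% = full activity with enzyme and -100% = basal without enzyme.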 As to conditions: rice alpha-glucosidase enzyme activity; series mostly up to 76.9 µM. Put shortly:
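Endpoint fluorogenic assay at pH 5.0: compounds (0.7 nM to 77 uM) titrated against 4 nM rice enzyme and 400 uM 4-MU-alpha-glucoside for 20 min at room temperature; NaOH/glycine stop, read ex 365/em 440 nm, Hill-fitted AC50.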

For test [6], the target named is DNA repair nuclease/redox regulator APEX1 (Homo sapiens) (UniProt P27695). Put plainly: qHTS Validation Assay for Inhibitors of the Human Apurinic/apyrimidinic Endonuclease 1 (APE1) (AID 1705;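 note: TAMRA fluorescence gain over two minutes as APE1 cuts a quenched THF abasic duplex; % is set by controls: 0 for no effect and ±100 for the full control effect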). The following applies: purified APE1 endonuclease activity, fluorescence, titration; series mostly up to 57.1 µM. Put shortly: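 Read-out: TAMRA fluorescence (525 nm ex, 598 nm em) from cleavage of a quenched THF abasic-site duplex, 50 nM final; activity taken as intensity change between third and first of three reads 60 s apart.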
DNA repair nuclease/redox regulator APEX1 (Homo sapiens), sequence (P27695 whole entry, looked up): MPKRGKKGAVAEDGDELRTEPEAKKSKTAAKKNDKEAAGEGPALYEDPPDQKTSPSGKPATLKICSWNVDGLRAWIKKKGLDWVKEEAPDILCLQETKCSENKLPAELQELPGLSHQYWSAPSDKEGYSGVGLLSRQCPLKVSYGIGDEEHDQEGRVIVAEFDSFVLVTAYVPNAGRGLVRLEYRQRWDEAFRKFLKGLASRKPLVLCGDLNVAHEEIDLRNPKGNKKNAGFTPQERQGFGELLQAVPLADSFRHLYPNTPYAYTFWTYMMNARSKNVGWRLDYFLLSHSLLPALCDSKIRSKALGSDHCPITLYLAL

The nature of test [7]: Counterscreen for APE1 Inhibitors: Fluorescent Dye Displacement Validation Assay (AID 1707).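 Note: plate controls were ThO with dsDNA and no compound for no effect and ThO without dsDNA for full effect.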 The following applies: fluorescent dye displacement from DNA; series mostly up to 57.1 µM. In a few lines: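 Counterscreen flags promiscuous DNA binders: compounds displacing ThO from duplex DNA (abasic THF site, 50 nM) reduce 540 nm emission (480 nm excitation). ThO 250 nM final; Tris-HCl pH 7.5 with NaCl, MgCl2 and Tween-20.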

The target in test [8] is Endonuclease 4 (Escherichia coli (strain K12)) (UniProt P0A6C1). The experiment in a line: Counterscreen for APE1 Inhibitors: qHTS Validation Assay for Inhibitors of Endonuclease IV (AID 1708). Note: % is set by controls: 0 for no effect and ±100 for the full control effect. The following applies: E. coli endonuclease IV, DNA cleavage fluorescence; series mostly up to 57.1 µM. Put shortly:
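The reaction buffer contained 50 mM Tris-HCl pH 7.5, 50 mM NaCl, 2 mM MgCl2, 1 mM DTT and 0.01% Tween-20. Incision of a 50 nM fluorophore/quencher THF substrate by 2 nM enzyme was measured kinetically.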

Test [9] in a line: qHTS for differential inhibitors of proliferation of Plasmodium falciparum line 7G8 (AID 1815).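 Note: parasite growth measured after three days of incubation; plate controls were vehicle wells for no effect and reference inhibitor wells for full effect.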 The following applies: Plasmodium falciparum 7G8 proliferation inhibition; series mostly up to 28.7 µM.
Test [10] is described as follows: qHTS for differential inhibitors of proliferation of Plasmodium falciparum line GB4 (AID 1816).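 Note: parasite growth measured after 72 h incubation; 0% = vehicle DMSO and -100% = reference inhibitor.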 As to conditions: series mostly up to 28.7 µM.
Test [11] is described as follows: qHTS for differential inhibitors of proliferation of Plasmodium falciparum line 3D7 (AID 1876).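 Note: parasite growth measured after three days of culture; 0% = vehicle wells and -100% = reference inhibitor wells.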 As to conditions: P. falciparum 3D7 proliferation inhibition; series mostly up to 28.7 µM.
Test [12] can be described thus: qHTS for differential inhibitors of proliferation of Plasmodium falciparum line D10 (AID 1877).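 Note: parasites grown with compound for 72 h before DNA staining; plate controls were vehicle wells for no effect and reference inhibitor wells for full effect.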 As to conditions: series mostly up to 28.7 µM.
Test [13] can be described thus: qHTS for differential inhibitors of proliferation of Plasmodium falciparum line Dd2 (AID 1882).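 Note: compound exposure of 72 h on infected erythrocytes; plate controls were DMSO vehicle for no effect and 0.29 µM artemisinin for full effect; nearly all actives have a fitted effect of over 65% in size.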 The following applies: series mostly up to 28.7 µM. In a few lines: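 RBC culture, 0.3% parasitemia / 2.5% Hct final; cpd added by pin tool in DMSO; 72 h, 37 C, 5% CO2; lysis buffer + SYBR Green I, o/n RT dark; FI 485/535; norm. to artemisinin 0.29 uM and DMSO.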
The nature of test [14]: qHTS for differential inhibitors of proliferation of Plasmodium falciparum line W2 (AID 1883).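 Note: parasites grown with compound for 72 h before lysis and staining; 0% = vehicle wells and -100% = control inhibitor wells.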 As to conditions: series mostly up to 28.7 µM.
Test [15] can be described thus: qHTS for differential inhibitors of proliferation of Plasmodium falciparum line HB3 (AID 1886).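 Note: parasites grown with compound for 72 h before SYBR Green readout; plate controls were vehicle for no effect and reference inhibitor for full effect.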 As to conditions: series mostly up to 28.7 µM.
Test [16] concerns the target Ferritin light chain (Equus caballus) (UniProt P02791). The experiment in a line: qHTS Validation Assay for Identification of Novel General Anesthetics (AID 2323). Note: % is set by controls: 0 for no effect and ±100 for the full control effect. The following applies: horse apoferritin, anesthetic-site fluorescent probe displacement; series mostly up to 76.9 µM. Put shortly: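 10 uM horse-spleen apoferritin + 1-AMA (50% saturated, PBS); cpd pin-transferred, 10 min RT. Ex 380/Em 535 nm endpoint. Activity normalized between free 1-AMA and 1-AMA/apoferritin; 4-parameter Hill fit of concentration-response.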

Test [17] concerns the target ATP-dependent DNA helicase Q1 (Homo sapiens) (UniProt P46063). Put plainly: qHTS Validation Assay for Inhibitors of RecQ-Like Dna Helicase 1 (RECQ1) (AID 2353).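 Note: plate controls were DMSO vehicle for no effect and enzyme-free control for full effect.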 As to conditions: recombinant RECQ1 helicase DNA unwinding assay; series mostly up to 25.6 µM. Put shortly:
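RECQ1T1 50 nM; forked duplex (20 bp + 30-nt ss tails) 200 nM, ATP 2 mM final; pH 8.0, 2 mM MgCl2, 2.5 ug/ml poly(dI-dC); 15 min compound preincubation; discontinuous kinetic read over 2 h at RT.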

The nature of test [18]: Validation screen for small molecules that induce DNA re-replication in MCF 10A normal breast cells (AID 463097). Note: 0% is about no effect; nearly all actives have a fitted effect of over 60% in size. The following applies: MCF 10A cells, DNA re-replication phenotype imaging; series mostly up to 46.1 µM. In a few lines: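 250 MCF 10A cells/well; compound pin-transferred; 48 hr, 37 C, 5% CO2; Hoechst 40 min; imaged 405/500-530 nm. Hits = more high-intensity nuclei.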

A short description of test [19]: Quantitative high throughput screen for delayed death inhibitors of the malarial parasite plastid, 96 hour incubation (AID 488745). Note: % is set by controls: 0 for no effect and ±100 for the full control effect; nearly all actives have a fitted effect of over 70% in size. As to conditions: Plasmodium falciparum growth; series mostly up to 28.7 µM. In a few lines: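 Two-generation (96 h) exposure of luciferase-reporter P. falciparum in erythrocytes, 2% hematocrit, 0.1% parasitemia final, 37 C, 5% CO2, RPMI 1640 with 0.5% Albumax. Growth inhibition scored by reduced luminescence.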

Test [20] in a line: qHTS Assay for Identification of Small Molecule Inducers of Hypoxia Response (AID 2120; active = well fitted curve in the direction sought with a large enough effect in the signal ratio, with a control signal flat, not every such curve was filed as active; the % refers to the signal ratio; note: 0% is about no effect). The following applies: hypoxia response reporter cells, beta-lactamase ratio readout; series mostly up to 104 µM. In a few lines:
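HRE-bla ME-180, 2500 cells/well, 0.5% dialyzed FBS medium; cpd titration, 17 h 37 degrees C; CCF4 2.5 h RT; Ex 405, Em 460/530 ratio -> %Activity, AC50.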

[21] abbreviates: measured here: cell count channel max response.
[22] abbreviates: measured here: lipid channel max response.

Ferritin light chain (Equus caballus), sequence (P02791 2-175 limits assumed): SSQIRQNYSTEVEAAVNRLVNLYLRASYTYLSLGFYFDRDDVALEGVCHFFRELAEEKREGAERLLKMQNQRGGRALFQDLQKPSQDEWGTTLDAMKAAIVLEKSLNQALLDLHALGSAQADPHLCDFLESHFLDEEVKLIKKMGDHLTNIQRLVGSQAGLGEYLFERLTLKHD
ATP-dependent DNA helicase Q1 (Homo sapiens), sequence (P46063 whole entry, looked up): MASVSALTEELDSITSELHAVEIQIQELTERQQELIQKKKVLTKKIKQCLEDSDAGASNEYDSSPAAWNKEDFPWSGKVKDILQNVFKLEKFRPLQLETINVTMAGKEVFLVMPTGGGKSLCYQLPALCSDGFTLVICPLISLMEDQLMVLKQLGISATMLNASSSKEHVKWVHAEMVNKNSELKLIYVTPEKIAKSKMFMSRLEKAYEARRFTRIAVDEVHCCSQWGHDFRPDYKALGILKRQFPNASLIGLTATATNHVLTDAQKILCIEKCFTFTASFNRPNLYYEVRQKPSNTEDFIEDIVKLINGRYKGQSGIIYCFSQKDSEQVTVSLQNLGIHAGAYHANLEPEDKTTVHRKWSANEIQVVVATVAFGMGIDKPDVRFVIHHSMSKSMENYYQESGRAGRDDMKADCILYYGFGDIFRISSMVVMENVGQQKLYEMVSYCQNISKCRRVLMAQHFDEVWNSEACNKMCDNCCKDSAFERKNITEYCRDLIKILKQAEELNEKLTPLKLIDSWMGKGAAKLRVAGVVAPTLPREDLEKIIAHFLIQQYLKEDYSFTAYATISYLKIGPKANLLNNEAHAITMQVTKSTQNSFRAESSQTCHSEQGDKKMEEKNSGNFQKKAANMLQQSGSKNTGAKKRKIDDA

Take `CC1CC(OC(=O)c2ccccc2O)CC(C)(C)C1` (stereo not drawn): the call in test [1] and in [2] was inactive. In addition, in test [3] (at 57.5 µM (top of the series)), the activity change, negative = inhibition was 7.41% (inactive). In addition, the max response in test [3] (setting [21]) was determined as 1.44%; in test [3] (setting [22]), 9.79%.
For the molecule `CN1C(C)(C)CCCC1(C)C`, the molecule was classed as inactive in test [4], in [5], in test [6], in test [7], in [8] and in test [9]. In addition, the result in test [10], in test [11], in test [12], in [13], in test [14] and in test [15] was inactive. Also, the molecule was called inactive in test [16], in [17], in test [18] and in test [19]. Besides, the values for the activity change, negative = inhibition in [3] (at 25.7 µM (top of the series)) and in [3] (at 57.5 µM (top of the series)) were 0.627% (inactive) and 10.8% (inactive), respectively. The max response in [3] (setting [21]) was 4.18% and 13.7%; in [3] (setting [22]), 5.5% and 25.7%.
Consider `CC(=O)Nc1ccc(C(=O)O)cc1`, for which the molecule was classed as inactive in test [1], in test [2] and in [20].
For `C=CCNC(N)=S`, the molecule was called inactive in [1], in [2] and in test [20].
With `CCCCOC(=O)c1ccc(N)cc1`, the outcome in [1] and in [2] was inactive. The activity change, negative = inhibition in test [3] (at 25.7 µM (top of the series)) is 0.621% (inactive). The max response in test [3] (setting [21]) was -14.7%; in [3] (setting [22]) it was -12.8%.
Regarding `COc1ccc(O)cc1`, the molecule was classed as inactive in [1], in test [2] and in test [20].
`CCN(CC)CCOC(=O)C(c1ccccc1)c1ccccc1`: the activity change, negative = inhibition in [3] (at 25.7 µM (top of the series)) was -0.714% (inactive); in [3] (at 57.5 µM (top of the series)), -3.74% (inactive). In addition, the max response in [3] (setting [21]) is -10.9% and -9.85%; in [3] (setting [22]), -13.6% and -9.37%.
Regarding `NC(N)=NS(=O)(=O)c1ccc(N)cc1`, the activity change, negative = inhibition in test [3] (at 25.7 µM (top of the series)) is -0.993% (inactive); in test [3] (at 57.5 µM (top of the series)), 6.41% (inactive). Also, the max response was 1.84% and 2.06% in [3] (setting [21]); -0.509% and 12.7% in [3] (setting [22]).
In the case of `O=C1c2cccc(O)c2C(=O)c2c(O)cccc21`, the molecule was classed as inactive in [1], in test [2] and in test [20]. In addition, the activity change, negative = inhibition in test [3] (at 57.5 µM (top of the series)) is -5.01% (inactive). In addition, the max response was 2.23% in [3] (setting [21]) and -1.3% in test [3] (setting [22]).
Consider `Cc1cc(=O)[nH]c(=S)[nH]1`, for which the outcome in test [1], in test [2] and in [20] was inactive.
With `O=C(Cn1ccnc1[N+](=O)[O-])NCCO`, the activity change, negative = inhibition in test [3] (at 25.7 µM (top of the series)) was -0.0007% (inactive); in test [3] (at 57.5 µM (top of the series)), 2.99% (inactive). Besides, the max response in [3] (setting [21]) is -9.52% and 14.9%; in test [3] (setting [22]) it was -8.62% and 19.4%.
Regarding `CC(=O)Nc1ccccc1`, the molecule was classed as inactive in test [1], in test [2] and in test [20]. Further, in test [3] (at 57.5 µM (top of the series)), the activity change, negative = inhibition is 8.44% (inactive). For the same molecule, the max response came out at 6.17% in test [3] (setting [21]) and 17.6% in test [3] (setting [22]).
`Cc1cc(C)nc(NS(=O)(=O)c2ccc(N)cc2)n1`: the call in [1], in [2] and in [20] was inactive. In addition, the figures for the activity change, negative = inhibition in [3] (at 25.7 µM (top of the series)) and in test [3] (at 57.5 µM (top of the series)) were 1% (inactive) and 8.29% (inactive), respectively. Also, the max response in test [3] (setting [21]) is -2.08% and -9.55%; in test [3] (setting [22]), -2.98% and 1.72%.
Regarding `CCCC(O)C(CC)CO` (stereo not drawn), the molecule was called inactive in test [1], in test [2] and in test [20].
For `CC(=O)Nc1cccc(O)c1`, the result in test [1], in test [2] and in test [20] was inactive. Besides, in test [3] (at 57.5 µM (top of the series)), the activity change, negative = inhibition is 14.9% (inactive). Further, the max response came to 10% in test [3] (setting [21]) and 23.8% in test [3] (setting [22]).
`CCCCCCCC(=O)OCC(COC(=O)CCCCCCC)OC(=O)CCCCCCC`: the outcome in test [1], in test [2] and in test [20] was inactive.
Regarding `Cc1c(N(C)C)c(=O)n(-c2ccccc2)n1C`, the molecule was classed as inactive in test [1] and in test [2]. The activity change, negative = inhibition in test [3] (at 25.7 µM (top of the series)) is -4.33% (inactive). Besides, the values for the max response in test [3] (setting [21]) and in test [3] (setting [22]) were -0.692% and -4.11%, respectively.
For `O=C(c1ccccc1)C(O)c1ccccc1` (stereo not drawn), the molecule was classed as inactive in test [1], in test [2] and in test [20].
